Values joined by “and” are separate entries in the source; they are usually repeats but may differ in a detail not shown here. Equal values may be shown once. Results filed as inconclusive are left out. Active and inactive are the calls of the source. Unless noted, the call rests on the fitted dose curve; in most records, active means well fitted curve in the direction sought with a large enough effect; inconclusive means small, poorly fitted or top-dose-only effect, or another doubt; inactive means no such curve, though single readings can be large; an effect the other way counts as inactive or inconclusive.
How the values were obtained:
[1] = target: Cellular tumor antigen p53 (Homo sapiens) (UniProt P04637); test: Primary qHTS for small molecule compounds that upregulate eGFP-tagged delta133p53alpha (in N-terminal) cells. (AID 2060322); details: NCI-H358 eGFP-delta133p53alpha fluorescence, 24 h; activation: stronger effect = higher value; further: nearly all actives have a fitted effect of over 75% in size; further: potency means the concentration at half of the fitted maximal effect;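 on activation: cells pre-induced with doxycycline then dosed without doxycycline; 0% = DMSO vehicle and 100% = reference activator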
Outline: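 NCI-H358 cells pre-induced 24 h with 10 ng/ml doxycycline for eGFP-delta133p53alpha, plated dox-free and exposed 24 h at 37C to titrated compounds. Fixed, Hoechst-stained; gated GFP peak intensity by laser scanning cytometry, normalized to DMSO (0%) and 57.5 uM 5-azacytidine (100%).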

[2] = target: Cellular tumor antigen p53 (Homo sapiens) (UniProt P04637); test: Primary qHTS for small molecule compounds that upregulate eGFP-tagged delta133p53alpha (in C-terminal) cells. (AID 2060324); details: NCI-H358 delta133p53alpha-eGFP (C-terminal tag), GFP fluorescence imaging, 24 h; series mostly up to 57.5 µM; further: potency means the concentration at half of the fitted maximal effect
Outline: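 Read-out: gated-cell GFP peak intensity (laser scanning cytometer), plate-normalized with DMSO as 0% activity, after 24 h compound exposure at 37C. Cells were C-terminal eGFP-tagged delta133p53alpha NCI-H358, doxycycline-induced (100 ng/ml, 24 h) before plating.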

[3] = target: Aldehyde dehydrogenase, mitochondrial (Homo sapiens) (UniProt P05091); test: qHTS for Inhibitors of the Aldehyde Dehydrogenase Family (ALDH2) Validation screens (AID 2061302; active means well fitted inhibition curve with a large enough effect; title and protocol of this record describe different tests;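 further: plate controls were DMSO vehicle for no effect and maximal DPI positive control response for full effect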); details: ALDH inhibition qHTS; series mostly up to 42.6 µM
[4] = target: Retinaldehyde dehydrogenase 3 (Homo sapiens) (UniProt P47895); test: qHTS for Inhibitors of the Aldehyde Dehydrogenase Family (ALDH1A3) Validation screen (AID 2061312); details: ALDH1A3 enzyme inhibition qHTS validation, fluorescence; series mostly up to 84.7 µM; further: on the % scale 0 is the no-effect control and ±100 the full control effect; nearly all actives have a fitted effect of over 45% in size

Sequence of Cellular tumor antigen p53 (Homo sapiens) (P04637 whole entry, looked up): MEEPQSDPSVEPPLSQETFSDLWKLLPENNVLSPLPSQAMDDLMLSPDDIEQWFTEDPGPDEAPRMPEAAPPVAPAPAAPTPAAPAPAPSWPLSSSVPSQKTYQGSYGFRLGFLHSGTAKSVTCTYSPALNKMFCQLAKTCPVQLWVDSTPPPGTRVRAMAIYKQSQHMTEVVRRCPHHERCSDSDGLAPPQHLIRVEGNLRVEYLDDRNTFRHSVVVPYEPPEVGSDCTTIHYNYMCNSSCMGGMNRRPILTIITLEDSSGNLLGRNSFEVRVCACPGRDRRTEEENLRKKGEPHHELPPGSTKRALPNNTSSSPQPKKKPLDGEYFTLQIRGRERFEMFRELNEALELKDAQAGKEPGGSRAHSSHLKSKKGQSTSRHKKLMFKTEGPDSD

COC(=O)C1=C(C)NC(C)=C([N+](=O)[O-])C1c1ccccc1C(F)(F)F (configuration not stated)
inactive: activation [1] -39.9% | Potency [2] | Potency [3] | Potency [4]

Nc1ncnc2c1ncn2C1CCCO1 (configuration not stated)
inactive: activation [1] 9.27% | Potency [2] | Potency [3] | Potency [4]

OC[C@H]1O[C@H](n2cnc3c(N[C@H]4CCC[C@@H]4O)ncnc32)[C@H](O)[C@@H]1O
inactive: activation [1] -36% | Potency [2] | Potency [3] | Potency [4]

COc1ccc(CCn2nnnc2C2(c3ccc(C)cc3)CC2)cc1
inactive: activation [1] -20.3% | Potency [2] | Potency [3] | Potency [4]

CSc1nc(N)c2ncn([C@@H]3O[C@H](COP(=O)(O)OP(=O)(O)OP(=O)(O)O)[C@@H](O)[C@H]3O)c2n1
inactive: activation [1] 7.61% | Potency [2] | Potency [3] | Potency [4]

CCN(CC)CCNC(=O)c1cc(S(C)(=O)=O)ccc1OC
inactive: activation [1] -10% and -17.5% | Potency [2] | Potency [3] | Potency [4]

CCCn1c(=O)c2[nH]c(C3CCCC3)nc2n(CCC)c1=O
inactive: activation [1] -35.5% | Potency [2] | Potency [3] | Potency [4]

CC(/C=C/c1cccc(Oc2ccc(F)cc2)c1)N(O)C(N)=O (configuration not stated)
inactive: activation [1] -36% | Potency [2] | Potency [3] | Potency [4]

CN1C2CCCC1CC(NC(=O)c1nn(C)c3ccccc13)C2 (configuration not stated)
inactive: activation [1] -4.74% | Potency [2] | Potency [3] | Potency [4]

C[C@@H](O)[C@H]1C(=O)N2C(C(=O)O)=C(SCCN=CN)C[C@H]12
inactive: activation [1] -25.9% and 4.11% | Potency [2] | Potency [3] | Potency [4]

CC(C(=O)O)c1ccc(CC2CCCC2=O)cc1 (configuration not stated)
inactive: activation [1] -10% and 11.7% | Potency [2] | Potency [3] | Potency [4]

Brc1cc2c(cc1[C@H]1Nc3ccccc3[C@H]3C=CC[C@H]31)OCO2
inactive: activation [1] -5.37% | Potency [2] | Potency [3] | Potency [4]

COCCOC(=O)C1=C(C)NC(C)=C(C(=O)OC/C=C/c2ccccc2)C1c1cccc([N+](=O)[O-])c1 (configuration not stated)
inactive: activation [1] 8.47% and -12.4% | Potency [2] | Potency [3] | Potency [4]

Fc1cccc(/C=N/N=C/c2cccc(F)c2)c1
inactive: activation [1] -12.5% | Potency [2] | Potency [3] | Potency [4]

NC(N)=NC(N)=Nc1ccccc1
inactive: activation [1] -1.81% | Potency [2] | Potency [3] | Potency [4]

NCCCC(=O)O
inactive: activation [1] -3.84% | Potency [2] | Potency [3] | Potency [4]

CCOC(=O)C1=C(C)NC(C)=C(C(=O)OC)C1c1cccc(Cl)c1Cl (configuration not stated)
inactive: activation [1] 16.4% and -13.8% | Potency [2] | Potency [3] | Potency [4]

COc1cc(N)c(Cl)cc1C(=O)OCCN1CCCCC1
inactive: activation [1] -2.92% | Potency [2] | Potency [3] | Potency [4]

Cn1cc(C2=C(c3ccc(Cl)cc3Cl)C(=O)NC2=O)c2ccccc21
inactive: Potency [3] | Potency [4]
active: Potency [1] 10.7 µM | Potency [2] 2.39 µM

CC1C(=O)N(C)C(=O)c2nc[nH]c21 (configuration not stated)
inactive: activation [1] -19.1% | Potency [2] | Potency [3] | Potency [4]

O=c1[nH]c2ccccc2c2ccccc12
inactive: activation [1] 11.2% | Potency [2] | Potency [3] | Potency [4]

O=C(c1ccc(OCCCc2cnc[nH]2)cc1)C1CC1
inactive: activation [1] 6.88% | Potency [2] | Potency [3] | Potency [4]

CC[C@H]1OC(=O)[C@H](C)C(O[C@H]2C[C@@](C)(OC)[C@@H](O)[C@H](C)O2)[C@H](C)[C@@H](OC2O[C@H](C)C[C@H](N(C)C)[C@H]2O)[C@](C)(O)C[C@@H](C)CN(C)[C@H](C)[C@@H](O)[C@]1(C)O (some centres not stated)
inactive: activation [1] -28.2% | Potency [2] | Potency [3] | Potency [4]

OC(CN1CCC(Cc2ccc(F)cc2)CC1)c1ccc(Cl)cc1 (configuration not stated)
inactive: activation [1] 5.08% and 40.7% | Potency [2] | Potency [3] | Potency [4]

Nc1ccc(CCNc2ncnc3c2ncn3C2OC(CO)C(O)C2O)cc1 (configuration not stated)
inactive: activation [1] -6.89% | Potency [2] | Potency [3] | Potency [4]

CC(C)C(=O)c1c(C(C)C)nn2ccccc12
inactive: activation [1] -13.4% and -31.4% | Potency [2] | Potency [3] | Potency [4]

CC1CCN(CC[C@H]2CCCN2S(=O)(=O)c2cccc(O)c2)CC1
inactive: activation [1] -4.01% | Potency [2] | Potency [3] | Potency [4]

CC(C)NNC(=O)c1ccncc1
inactive: activation [1] 1.67% and -19% | Potency [2] | Potency [3] | Potency [4]
